TRPV1 agonist – HTS Assay for Compounds that Act as Agonists of the Vanilloid Receptor 1; Transient receptor potential cation channel subfamily V member 1 (Homo sapiens), Q8NER1; 0.19% of 320,000 active; AID 540275, 2011; TRPV1-expressing cells, Fluo-8 calcium influx, agonist mode; activation, % at 8.33 µM; in the data active = activation above about 80%; inconclusive = between about 30% and that limit; also: 0% is about no effect
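Fluo-8 calcium influx in TRPV1-expressing cells, kinetic read (ex 480/em 520 nm). Compound added and read 3 min for agonist activity, followed by capsaicin at EC20 final and 2 min further read for enhancement.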
KCNH2 3.1 inh – qHTS for Inhibitors of KCHN2 3.1: Mutant qHTS; Potassium voltage-gated channel subfamily H member 2, brain isoform KCNH2 3.1 (human); U2OS KCNH2 3.1, thallium flux FluxOr; active compounds read low; activity change, % (tested at about 1.8 µM); 0.95% of 340,000 active; AID 720553, 2013;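 active = maximum activity change below -70%; inconclusive = maximum activity change from -70% to -50%; inactive = maximum activity change above -50%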;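 also: thallium influx rate constant from kinetic fluorescence after stimulation buffer; % is scaled to controls: 0 for no effect and ±100 for the full control effect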
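We transduce U2OS cells with the mutant 3.1 virus, culture them overnight, load FluxOr with Red40 quencher for 45 min, then add stimulation buffer and read kinetically for 2 min to derive a normalized rate constant.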
hERG WT inh – qHTS for Inhibitors of KCHN2 3.1: Wildtype qHTS | Voltage-gated inwardly rectifying potassium channel KCNH2 (Homo sapiens), Q12809 | activity change, % at 1.84 µM | AID 720551, 2013 | U2OS, BacMam KCNH2, thallium flux FluxOr; active compounds read low | 0.37% of 340,000 active;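 active = maximum activity change below -70%; inconclusive = maximum activity change between -70% and -50%; inactive = maximum activity change above -50%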; also: % is scaled to controls: 0 for no effect and ±100 for the full control effect
Target sequence (Q12809 whole entry, looked up): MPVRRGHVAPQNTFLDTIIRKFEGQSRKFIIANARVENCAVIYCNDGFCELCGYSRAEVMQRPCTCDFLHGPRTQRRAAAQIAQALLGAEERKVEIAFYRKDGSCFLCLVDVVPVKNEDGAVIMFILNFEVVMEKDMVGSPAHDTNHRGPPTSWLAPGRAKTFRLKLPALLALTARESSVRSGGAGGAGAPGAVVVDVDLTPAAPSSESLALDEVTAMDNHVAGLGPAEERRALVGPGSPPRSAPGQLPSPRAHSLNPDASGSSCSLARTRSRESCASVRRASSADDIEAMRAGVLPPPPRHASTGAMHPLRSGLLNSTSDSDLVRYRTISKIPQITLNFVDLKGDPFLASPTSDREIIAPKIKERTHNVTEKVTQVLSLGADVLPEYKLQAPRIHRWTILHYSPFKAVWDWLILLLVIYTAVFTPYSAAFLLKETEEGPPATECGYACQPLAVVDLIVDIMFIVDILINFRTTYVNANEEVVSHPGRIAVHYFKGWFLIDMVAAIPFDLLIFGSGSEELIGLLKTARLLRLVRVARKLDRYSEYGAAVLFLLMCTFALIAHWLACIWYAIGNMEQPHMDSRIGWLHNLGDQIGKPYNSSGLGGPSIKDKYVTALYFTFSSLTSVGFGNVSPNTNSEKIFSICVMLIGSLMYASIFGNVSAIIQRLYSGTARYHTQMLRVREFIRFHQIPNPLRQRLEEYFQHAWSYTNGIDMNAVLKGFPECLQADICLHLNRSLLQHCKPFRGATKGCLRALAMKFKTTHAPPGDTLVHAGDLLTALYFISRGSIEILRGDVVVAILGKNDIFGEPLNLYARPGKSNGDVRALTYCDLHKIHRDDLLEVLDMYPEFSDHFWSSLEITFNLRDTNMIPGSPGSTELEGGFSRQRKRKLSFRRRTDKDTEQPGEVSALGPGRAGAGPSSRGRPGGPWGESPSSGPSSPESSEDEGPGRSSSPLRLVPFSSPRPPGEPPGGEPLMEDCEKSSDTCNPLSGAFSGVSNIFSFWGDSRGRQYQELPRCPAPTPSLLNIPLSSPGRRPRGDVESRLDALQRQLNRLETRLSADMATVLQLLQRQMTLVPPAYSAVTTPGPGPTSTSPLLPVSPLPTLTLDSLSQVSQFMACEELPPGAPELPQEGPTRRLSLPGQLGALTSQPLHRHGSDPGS
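U2OS cells were transduced with wild-type KCNH2 virus (2.03 x 10^8 / mL) for 4 h at room temperature, then cultured overnight at 37 C. Thallium flux was read with FluxOr dye. Rate constants were normalized to DMSO controls.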
TRPV1 potentiator – HTS Assay for Compounds that Act as Potentiators of the Vanilloid Receptor 1. potentiation, % at 8.33 µM. Transient receptor potential cation channel subfamily V member 1 (Homo sapiens), Q8NER1. 0.02% of 320,000 active. TRPV1-expressing cells, Fluo-8 calcium influx, capsaicin EC20 potentiation; in the data active = potentiation above about 80%; inconclusive = between about 30% and that limit; also: 0% is about no effect
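Fluo-8 calcium influx in TRPV1-expressing cells, kinetic read (ex 480/em 520 nm). Compound added and read 3 min for agonist activity, followed by capsaicin at EC20 final and 2 min further read for enhancement.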
Numbers without * were called inactive; i = inactive; ? = inconclusive; . = no result given. Sampled rows, rich in hits. Any-hit rate of the full collection: about 1.3%.

SMILES	TRPV1 agonist	KCNH2 3.1 inh	hERG WT inh	TRPV1 potentiator
O=C(CSc1nc2[nH]ncc2c(=O)[nH]1)Nc1ccc(Cl)cc1	-4.0	-1.7	-2.6	23.5
Cc1noc(C)c1C(=O)Nc1nc(-c2cc(F)ccc2F)cs1	3.5	-134.9*	-0.9	2.0
COc1ccc(CCNC(=O)C2CCN(S(=O)(=O)N3CCC4(CC3)OCCO4)CC2)cc1OC	-0.2	-3.3	-3.7	-2.8
CCN(CC)CCSc1nc2ccccc2n1Cc1ccccc1	5.3	-75.3*	?	15.7
COc1ccc(/C=C(\NC(=O)c2ccc(C)cc2)C(=O)NCCCn2ccnc2)cc1OC	-1.8	3.5	1.6	4.8
COc1ccc(OC)c(-c2nc(C(=O)NC3CCN(Cc4ccccc4)CC3)cc3c2[nH]c2ccccc23)c1	2.8	-97.1*	?	9.3
N=c1sccn1CC(=O)Nc1cccc(S(=O)(=O)N2CCCCCC2)c1	3.2	-70.9*	.	-0.9
CCC(=O)c1cn(CC(=O)Nc2cc(C)ccc2C)c2ccccc12	4.8	4.3	21.4	-11.9
CC(C)OC(=O)c1c(-c2ccccc2)c(-c2ccccc2)nn(C)c1=O	?	.	.	-6.9
CCOC(=O)c1ccccc1NC(=O)CSc1nc2ccccc2c(=O)n1CCCN1CCOCC1	.	-17.0	10.0	.
Cc1ccccc1NC(=O)COC(=O)C1C2CC3OC(=O)C1C3C2 (stereo unspecified)	-3.5	-0.5	-254.1*	4.4
O=C(CSc1nc2ccccc2c(=O)n1-c1ccc(F)cc1F)c1c[nH]c2ccccc12	5.1	-0.1	-122.0*	4.0
Cc1onc(-c2ccccc2)c1C(=O)Nc1nc(-c2cc(F)ccc2F)cs1	-1.2	3.1	7.7	?
Cc1cc(N2C3CCC2CC(O)(c2ccc(F)cc2)C3)nc(-c2ccccc2)n1 (stereo unspecified)	-9.8	-71.8*	10.7	19.0
CN(C)CCn1c(=O)n(Cc2ccccc2)c(=O)c2c3c(sc21)CCCCC3	0.3	8.0	29.5	0.1
O=S(=O)(c1ccc(Br)cc1)N1CCCN(Cc2cccc(F)c2)CC1	10.9	-45.2	33.2	-8.1
CC(C)CN(CC(C)C)S(=O)(=O)N1CCC(C(=O)NC2CCCCCCC2)CC1	83.7*	-2.5	-12.4	5.4
O=C(CN1CCN(C(=O)c2ccccc2)CC1)Nc1ncc(Br)cc1Br	-7.5	-85.1*	-19.9	-18.4
Cc1ccc(N=Cc2cc(Cl)cc(Cl)c2O)nc1	-1.9	1.6	-333.3*	25.7
Cc1ccc(S(=O)(=O)N/N=C/c2ccc(OCC(=O)N3CCOCC3)cc2)cc1	0.3	-72.4*	-0.4	6.1
CN(C)S(=O)(=O)N1CCC(n2nccc2NC(=O)CCCc2ccccc2)CC1	5.6	-2.6	-1.9	0.4
CC[n+]1c(/C=C2/C=C(C)CC(C)(C)C2)sc2ccc(OC)cc21	19.7	2.0	-71.2*	-24.9
Cc1cc2c(NC(=O)Nc3ccccc3)cccc2nn1	86.6*	-14.7	-1.7	11.6
Cc1noc(C)c1NC(=O)Nc1ccc2c(c1)CC(=O)N([C@@H](C)CO)C[C@@H](C)[C@@H](CN(C)C(=O)Nc1cccc3ccccc13)O2	.	-2.4	10.8	.
COc1ccc(NC(=O)CN2CCN(CC(=O)Nc3cc(OC)cc(OC)c3)CC2)cc1	-5.0	-80.9*	-26.1	7.9
SMILES	TRPV1 agonist	KCNH2 3.1 inh	hERG WT inh	TRPV1 potentiator
COC(=O)c1sc(S(=O)(=O)N2CCCCC2)c(C(=O)OC)c1C	10.1	-186.9*	-0.7	-5.5
CCn1cc(S(=O)(=O)c2ccc(C)cc2)c(=O)c2cc(OC)ccc21	1.5	5.5	-1.9	5.9
O=S(=O)(Cc1c(F)cccc1Cl)c1ncn[nH]1	-4.1	3.0	-4.4	-2.6
CCOc1ccc(NC(=O)N2CCC(n3nnc4ccccc43)CC2)cc1	?	-82.7*	i	1.0
CCN(CC)C1Oc2cc3c(cc2C(c2cc(OC)c(OC)c(OC)c2)C1C)OCO3 (stereo unspecified)	.	0.3	-12.4	.
O=C(/C=C/c1ccc(Cl)cc1)N(Cc1ccccc1)C1CCS(=O)(=O)C1 (stereo unspecified)	7.5	-74.6*	-0.3	-11.4
Cc1ccccc1-c1nc(CN2CCC(C(=O)NCCC3=CCCCC3)CC2)c(C)o1	18.7	-70.8*	-77.8*	-20.0
C#CCOCCOCCOCCNc1nc(N2CCN(C(=O)Cn3cc(CCO)nn3)CC2)nc(N2CCN(C(=O)[C@H](Cc3ccc(O)cc3)n3cc(CCO)nn3)CC2)n1	.	8.1	17.7	.
CCN(CC)S(=O)(=O)c1ccc(-c2cn3ccccc3n2)cc1	.	-3.7	-100.4*	.
COc1ccccc1N1CCN(Cc2cnc3ccc(Cl)cn23)CC1	9.8	9.3	-3.2	-9.1
COc1cc(/C=C/C(O)=C/C(=O)/C=C/c2ccc(O)cc2)ccc1O	?	-12.2	-17.4	10.2
CN(C)C(=O)CCc1ccc2c3c([nH]c2c1)[C@]1(CCc2ccccc2)[C@@H](C(=O)N2CCCCC2)C[C@H](CC(=O)NC(C)(C)C)C(=O)N1CC3	.	-15.1	7.8	.
O=C(CCc1nnc2ccc(NCc3ccccc3Cl)nn12)NC1CCCCC1	0.7	18.3	-4.3	-5.9
COc1ccc(C(CNC(=O)/C=C/c2c(Cl)nc3ccccn23)N(C)C)cc1 (stereo unspecified)	1.3	-87.4*	-0.6	7.6
OC(COc1ccc2ccccc2c1)CN1CCN(c2ccc(F)cc2)CC1 (stereo unspecified)	-1.8	-74.0*	-6.1	1.1
CN1CCN(c2ccc(NC(=O)c3ccccc3Br)cc2)CC1	-2.4	0.2	-6.6	7.1
O=C(/C=C/c1ccc(Cl)cc1Cl)N(Cc1ccccc1)C1CCS(=O)(=O)C1 (stereo unspecified)	0.6	-3.2	-8.2	-4.5
COc1ccc(OC)c(CC(=O)N2CCc3cc(OC)c(OC)cc3C2)c1	1.1	1.6	5.2	-15.9
CCN(CC)c1ccc(NC(=O)c2cnccn2)cc1S(=O)(=O)Nc1ccc(OC)cc1	85.2*	-2.3	-8.6	20.5
Cc1ccc(NC(=O)C2CCN(C(=O)[C@@H]3Cc4ccccc4CN3)CC2)cc1	0.1	-45.9	-1.8	1.1
Cc1cc(N2CCN(c3ccc(C(F)(F)F)cc3[N+](=O)[O-])CC2)c2ccccc2n1	1.1	-101.7*	-97.9*	7.5
COc1cc(NC(=S)N2CCN(C)CC2)cc(OC)c1	0.7	12.0	-9.1	-13.6
CC1C(=O)CC(c2ccc([N+](=O)[O-])cc2)NC1c1ccc([N+](=O)[O-])cc1 (stereo unspecified)	0.3	-70.9*	-21.9	7.3
Cc1ccc(NC(=O)CSCC(=O)NNC(=O)c2ccoc2C)cc1	-1.0	-4.5	-1.1	5.0
O=C(NCc1nc2ccccc2[nH]1)C1=C[C@@H](c2ccc(Br)cc2)C[C@@H](OCc2ccc(CO)cc2)O1	25.7	-97.4*	9.8	-4.3

Assay outcomes (PubChem BioAssay)
